Hits are enriched below; roughly 10% of the tested compounds scored in any of these assays.
Six1-Eya2 blk = Six1/Eya2 interaction inhibition; activity change, % (no concentration beside the values); AlphaScreen GST-Six1/His-Eya2 binding, biochemical; stronger effect = lower value; AID 651725; hit rate 0.56% among 360,000; in the data active = activity change below about -65%; inconclusive = mostly about -30% to -63%; note: % is set by controls: 0 for no effect and ±100 for the full control effect
Target sequence (O00167 whole entry, looked up): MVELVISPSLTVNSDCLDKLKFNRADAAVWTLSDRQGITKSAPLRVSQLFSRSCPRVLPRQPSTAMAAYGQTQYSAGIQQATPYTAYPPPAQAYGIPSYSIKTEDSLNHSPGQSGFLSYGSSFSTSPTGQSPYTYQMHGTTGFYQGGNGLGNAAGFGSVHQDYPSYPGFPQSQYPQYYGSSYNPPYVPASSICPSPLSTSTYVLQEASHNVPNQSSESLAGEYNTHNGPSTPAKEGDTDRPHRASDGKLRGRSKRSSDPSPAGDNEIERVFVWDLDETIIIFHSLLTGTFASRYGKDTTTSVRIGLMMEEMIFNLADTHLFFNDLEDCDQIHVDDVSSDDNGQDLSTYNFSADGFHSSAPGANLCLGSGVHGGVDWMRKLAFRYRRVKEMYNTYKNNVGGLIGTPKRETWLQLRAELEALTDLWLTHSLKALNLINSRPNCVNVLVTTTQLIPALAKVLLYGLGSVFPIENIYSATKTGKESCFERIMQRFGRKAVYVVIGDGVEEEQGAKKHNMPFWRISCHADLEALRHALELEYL
Target sequence (Q15475 whole entry, looked up): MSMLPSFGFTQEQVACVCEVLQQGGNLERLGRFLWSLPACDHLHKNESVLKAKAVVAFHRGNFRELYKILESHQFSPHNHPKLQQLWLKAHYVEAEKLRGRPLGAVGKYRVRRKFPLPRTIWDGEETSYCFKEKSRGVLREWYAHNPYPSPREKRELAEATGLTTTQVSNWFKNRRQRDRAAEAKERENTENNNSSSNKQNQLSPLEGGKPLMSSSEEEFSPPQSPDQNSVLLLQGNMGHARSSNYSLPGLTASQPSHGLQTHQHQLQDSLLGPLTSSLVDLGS
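Homogeneous AlphaScreen proximity assay pairing GST-Six1 with His-tagged Eya2 (added as 5X mix: 250 nM and 500 nM) in 50 mM Tris pH 8.0, 300 mM NaCl, 1 mM TCEP. Glutathione donor and nickel acceptor beads; 1 h, 37 °C, dark.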
HP1b chromo inh = HP1-beta chromodomain-methylated histone interaction inhibition; P83916; Potency, µM (top dose mostly 114 µM), for the others: at the top dose activity change, negative = inhibition, usual class: inhibitors; hit rate 0.56% among 390,000; AlphaScreen HP1-beta / biotin-H3K9me3 peptide binding; note: potency is the fitted concentration of half-maximal effect; nearly all actives have a fitted effect of over 70% in size
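HP1-beta protein (50 nM final) preincubated 30 min at room temperature with biotinylated H3(1-18)K9me3 peptide (50 nM) in PBS pH 7.4, 0.01% Tween-20, then compound added for 30 min. AlphaScreen streptavidin donor/nickel chelate acceptor beads (10 ug/mL final), 30 min dark, luminescence read.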
CtBP-E1A inh = blocks the CtBP interaction with E1A; activity change, % (concentration not given with the values); AID 651724; hit rate 0.49% among 340,000; AlphaScreen GST-E1A/His-CtBP binding, 1536-well; stronger effect = lower value; in the data active = activity change below about -65%; inconclusive = mostly about -30% to -63%; note: % is set by controls: 0 for no effect and ±100 for the full control effect
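Homogeneous bead-based format: GST-tagged E1A captured on glutathione donor beads, His-tagged CtBP on nickel acceptor beads; compounds precede bead addition by 2 h at 37 °C.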
G9a inh = inhibitors of human histone lysine methyltransferase G9a; AID 504332; hit rate 8.8% among 350,000; G9a H3K9 monomethylation, AlphaScreen, 2 h; Potency, µM (doses to about 102 µM), for the others: top-dose activity, negative = inhibition, usual class: inhibitors; Q96KQ7; note: potency is the fitted concentration of half-maximal effect; % is set by controls: 0 for no effect and ±100 for the full control effect; nearly all actives have a fitted effect of over 75% in size
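Methyltransferase reactions run at room temperature for 2 h (20 nM enzyme, 500 nM biotin-H3K9 peptide, 20 uM SAM) after a 15 min compound preincubation; product detected by AlphaScreen beads and anti-H3K9me1 antibody.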
BAZ2B inh = blocks human BAZ2B; Potency, µM (top dose mostly 114 µM), for inactives: top-dose activity change, negative = inhibition, actives largely listed as inhibitors; hit rate 4.4% among 360,000; AlphaScreen BAZ2B-H3K14Ac peptide displacement; AID 504333; note: potency is the fitted concentration of half-maximal effect; % is set by controls: 0 for no effect and ±100 for the full control effect; nearly all actives have a fitted effect of over 60% in size
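BAZ2B 50 nM plus b-H3(5-23)K14Ac 50 nM, PBS pH 7.4/0.01% Tween-20, 30 min RT; compound added (max 110 uM), 30 min RT; streptavidin donor/Ni-chelate acceptor beads 10 ug/mL final, 20 min dark; AlphaScreen read.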
JMJD2A Tudor = JMJD2A Tudor domain (human) inhibition. AlphaScreen JMJD2A-Tudor / H3K4me3 peptide binding. O75164. hit rate 4.4% among 390,000. Potency, µM (series often up to 114 µM), inactives show at the top dose activity change, negative = inhibition, most hits filed as inhibitors; note: potency is the fitted concentration of half-maximal effect; % is set by controls: 0 for no effect and ±100 for the full control effect; nearly all actives have a fitted effect of over 50% in size
* hit, by the source's call; u = inconclusive; x = no result given; ! = repeats disagree; [ ] = another dose, or the depositor's remark. Unless noted, calls come from the whole dose curve; as a rule, active = well fitted inhibition curve with a large enough effect; inconclusive = small, poorly fitted or top-dose-only effect; inactive = no such curve, though single readings can be large or run the other way.

SMILES	Six1-Eya2 blk	HP1b chromo inh	CtBP-E1A inh	G9a inh	BAZ2B inh	JMJD2A Tudor
CO[C@H]1C=C2CCN(C)[C@@H]2[C@@H]2c3cc4c(cc3C(=O)O[C@H]21)OCO4	x	x	x	2%[21.5 µM]	x	x
CC(C)n1c(O)c(C2c3cc(Cl)ccc3Oc3[nH]c(=O)n(C(C)C)c(=O)c32)c(=O)[nH]c1=O (stereo not drawn)	10	9%	3	4.5µM*	-24%	-16%
COCCN1C(=O)NC(=O)/C(=C\c2ccc(F)cc2)C1=O	5	42%	7	u	-13%	0%
Cc1nn(-c2ccccc2)c2c1P(=O)(O)/C(=C1\N(C)c3ccccc3C1(C)C)C=N2	7	37%	14	u	-8%	-17%
O=C1NCCOC(=O)[C@@H](Cc2ccc(F)cc2)CC/C=C/C[C@H]1CC(=O)N(CCO)Cc1ccccc1	-2	39%	2	x	x	-14%
Cc1oc(-c2ccc(Cl)cc2)nc1CN1C(=O)CN=C(c2ccccc2)c2ccccc21	x	-6%	x	-36%[59 µM]	-4%	5%
COCCCNC(=S)NNC(=O)c1ccc(C(C)(C)C)cc1	3	52%	x	x	-2%	-7%
Cc1ccccc1NC(=S)NC(NC(=O)CF)C(Cl)(Cl)Cl (stereo not drawn)	-2	32%	2	-1%[59 µM]	-21%	3%
CC(C)C[C@H]1CNC(=S)N1CC1CCN(CC2CCC(C(C)(C)C)CC2)CC1 (stereo partly drawn)	-1	47%	u	x	x	-31%
COc1ccccc1CCNCc1cccc(C(F)(F)F)c1	3	12%	8	71µM*	8%	-31%
COC(=O)Cn1cc(/C=C2\C(=O)NC(=O)N(c3ccc(OC)cc3)C2=O)c2ccccc21	4	-5%	1	28%[0.501 µM]	-4%	4%
O=C(Nc1ccccc1)c1c(O)[nH]c(=S)[nH]c1=O	17	79%	1	x	x	u
CC[C@H]1C(=O)OC[C@H]1Cc1cncn1C	x	x	x	5%[21.5 µM]	x	x
COc1cc(-c2ccc(N)c(OC)c2)ccc1N	0	u	-18	0%[0.501 µM]	50µM*	u
COc1ccccc1N1CCN(Cc2c(F)cccc2F)CC1	2	15%	0	3%[12.7 µM]	-27%	-27%
C[C@H]1OC[C@@H](C[N+](C)(C)C)O1	-17	9%	4	1.6µM*	-29%	u
CCOc1ccccc1N=Cc1c(O)n(C)c(=O)n(C)c1=O	2	46%	6	50µM*	1%	-5%
Cc1ccc(C(O)(C(=O)NNC(=O)CN2CCN(C)CC2)c2ccc(C)cc2)cc1	-2	17%	-1	u	-37%	-4%
COc1ccc(N2C(=O)NC(=O)/C(=C\c3cn(C)c4ccccc34)C2=O)cc1	-13	30%	x	25%[0.501 µM]	-9%	-14%
CN(C)c1ccc(/C=C/c2cc[n+](C)c3ccccc23)cc1	-2	45µM*	1	u	79µM*	22µM*
NS(=O)(=O)c1ccc(CNC(=O)COc2ccc3c4c(c(=O)oc3c2)CCCC4)cc1	0	3%	-5	14%	-3%[57.1 µM]	35µM*
C/C(O)=C1\C(=O)[C@@H]2[C@H]3c4c[nH]c5cccc(c45)C[C@H]3C(C)(C)N2C1=O	x	x	x	25µM*!	x	x
CC(=O)C1=NOC(CNc2ncc(C(F)(F)F)cc2Cl)C1 (stereo not drawn)	-1	42%	3	13%[59 µM]	3%	4%
COC(=O)C(N)CCCN=C(N)N[N+](=O)[O-] (stereo not drawn)	x	x	x	11%[12.7 µM]	x	x
COc1cc(CNCCc2ccc3c(c2)OCO3)cc(OC)c1OC	-8	u	-8	5µM*	56µM*	0.79µM*
SMILES	Six1-Eya2 blk	HP1b chromo inh	CtBP-E1A inh	G9a inh	BAZ2B inh	JMJD2A Tudor
CCOC(=O)CCCCCNC(=O)c1c(O)[nH]c(=O)[nH]c1=O	-1	4%	3	x	x	79µM*
Cc1cccc(N2C(=O)NC(=O)/C(=C/c3ccc(N4CCOCC4)cc3)C2=O)c1	-5	23%	-14	u	x	-12%
Cc1ccc(N2CCN(CCc3ccccc3)CC2)cc1	-25	-14%	-26	u	50µM*	u
CCCCCCCSc1cc(OC)c(CCNC)cc1OC	u	u	u	22µM*	20µM*	45µM*
COc1ccc(CN2C(=O)CC(=O)NC2=S)cc1	-1	30%	8	71µM*	u	-11%
COc1ccc(CCNCc2ccc(F)cc2)cc1OC	0	29%	-1	77%[59 µM]	13%	-8%
NCCCNCCSP(=O)(O)O	x	x	x	-6%[12.7 µM]	x	x
CCCCOP(=O)(c1ccc(N(C)C)cc1)C(Nc1ccccc1)c1ccccc1 (stereo not drawn)	u	-32%	-28	45µM*	u	u
O=C1NC(=O)N(c2cccc(Cl)c2)C(=O)/C1=C\c1ccc(Sc2nc3ccccc3[nH]2)o1	u	u	3	3.2µM*	35µM*	35µM*
COc1ccc(NC(=O)CCc2nc(C3=CCN(Cc4cccc(Cl)c4)CC3)no2)cc1OC	x	-5%[57 µM]	x	28µM*	50µM*	56µM*
CN(C)c1ccc(/C=C2\C(=O)NC(=O)N(CCc3ccc(F)cc3)C2=O)cc1	0	28%	x	45µM*	u	u
COc1ccc(OC)c(NC(=O)Cn2cc(C(=O)c3ccccc3F)c3ccccc32)c1	x	17%	x	-30%[59 µM]	-24%	-16%
CC1OC(C[N+](C)(C)C)CC1O (stereo not drawn)	2	17%	2	2%[59 µM]	14%	-8%
Clc1ccc(CC[C@H](Cn2ccnc2)Sc2c(Cl)cccc2Cl)cc1	x	x	x	-6%[21.5 µM]	x	x
CCOc1ccc(CN(CCc2ccc3c(c2)OCO3)Cc2cccc(C)c2)cc1	x	u	x	0.89µM*	u	22µM*
O=C(O)Cn1cc(/C=C2\C(=O)NC(=O)N(c3ccc(F)cc3)C2=O)c2ccccc21	x	x	x	50µM*	-23%	x
